Experimental data: PubChem BioAssay AID1159606 (Sanford-Burnham Center for Chemical Genomics, 2016)
About 7,300 (2%) of roughly 360,000 compounds were called active. Rule as the data show it: active = inhibition above about 50%; inactive = the rest. Shown is part of a subset that was picked to be rich in actives.

test: blockers of TWEAK-induced Fn14 reporter activity – luciferase reporter cells, uHTS, primary screen (AID 1159606); details: TWEAK-stimulated Fn14 reporter cells, luciferase luminescence, 8 h; at 10 µM; active compounds read high

SMILES | inhibition
Cc1cc(C(=O)OCC(=O)Nc2c(F)cccc2F)c(C)n1C1CC1 | 4.53% (inactive)
Cc1ccc(N(C)C(=O)Oc2cccc3ccc(C)nc23)cc1 | -2.35% (inactive)
CC[N+]1(C)CCCC(OC(=O)C(O)(c2ccccc2)c2ccccc2)C1 (stereo not given) | -7.55% (inactive)
CN(C)CC1Oc2ccccc2OC1(O)c1ccccc1 (stereo not given) | 79.6% (active)
CN(C)C(=O)Oc1cc(=O)n2c3c(cccc13)CCC2 | 30.3% (inactive)
Cc1cc(N2C(=O)C3CCCN3C2c2ccc(Cl)c(Cl)c2)no1 (stereo not given) | -3.31% (inactive)
CC(=NCc1ccc2c(c1)OCO2)c1c(O)[nH]c(=O)[nH]c1=O | -1.24% (inactive)
O=C(NC1CCCCC1)N1Cc2cc(N3CCCCC3)ccc2-n2nncc2C1 | -46.7% (inactive)
O=C(NCC1=C(c2ccc3ccccc3c2)C[C@@H]2CC[C@H]1N2Cc1ccco1)c1cccs1 | -11.2% (inactive)
CSc1nc2ccc(C)cc2c(=O)n1-c1cccnc1 | 0.75% (inactive)
CCCn1c(C(=O)c2ccccc2OC)nc2ccccc21 | -3.91% (inactive)
O=c1[nH]c(=O)n(-c2ccc(F)cc2)c(O)c1C=NCCN1CCCCC1 | 6.59% (inactive)
CN(C)C(=O)NC(O)C(Cl)(Cl)Cl (stereo not given) | 5.54% (inactive)
CCOC(=O)[C@]12Cc3cc(OC)ccc3[C@H]1N(C(C)C)C(=O)c1ccccc12 | 25.1% (inactive)
CCC(=O)OC(Cc1ccccc1)(c1ccccc1)C(C)CN(C)C (stereo not given) | 3.52% (inactive)
CCC(C)(O)C(=O)OC1C(=O)OC2CC3C(C)=CC(=O)C(O)C3(C)C3C4(O)OCC23C1C(C)C4O (stereo not given) | 99.5% (active)
CCC/C(=N\O)c1c[nH]c2ccccc12 | -11.5% (inactive)
COC(=O)C1=C(c2ccc3ccccc3c2)C[C@@H]2CC[C@H]1N2C(=O)NCCO | 6.86% (inactive)
OC1/C(=C/c2ccc(C(F)(F)F)cc2)N2CCC1CC2 (stereo not given) | -3% (inactive)
CCN(CC)C(=O)Oc1ccc(NC(=O)N2CCOCC2)cc1 | 12.2% (inactive)
CC1C(=O)OC2CCN3CC=C(COC(=O)C(C)(O)C1(C)O)C23 (stereo not given) | -18.7% (inactive)
NC(=O)Nc1cccc(C(F)(F)F)c1 | -2.53% (inactive)
O=Cc1cn(Cc2ccc(F)cc2Cl)c2ccccc12 | 56.5% (active)
CCN1CC2C3CCC(C)(O3)C2C1 (stereo not given) | 2.33% (inactive)
COc1ccc2c(c1)NP(=S)(c1ccccc1)N2 (stereo not given) | -0.5% (inactive)

SMILES | inhibition
CCOC(=O)C1=C(C)OC(N)=C(C(=O)OC)C12C(=O)Nc1ccc(Br)cc12 (stereo not given) | -9.87% (inactive)
COC(=O)CN(CCCl)P1(=O)OCCCN1CCCl (stereo not given) | -6.99% (inactive)
O=C1NC(=O)C(C/C=C/c2ccccc2)C(=O)N1 | 0.48% (inactive)
CCNc1nc2[nH]c(=O)c3c(c2s1)OC(N)=C(C#N)C3c1cccs1 (stereo not given) | 19.6% (inactive)
Cc1ccc(P(=S)(c2ccc(C)o2)N2CCOCC2)o1 | 73.2% (active)
Fc1cccc(F)c1CN1CCN(Cc2c(F)cccc2F)CC1 | 92.7% (active)
COc1cccc(-c2nc3ccc(N4CCN(C)CC4)cc3[nH]2)c1 | -27.5% (inactive)
CC(C)c1ccc(O)c(CN2CCN(c3ccccc3)CC2)c1 | 4.05% (inactive)
Cc1cccc(-n2c(O)c(C=NC34CN5CN(CN(C5)C3)C4)c(=O)[nH]c2=O)c1 | -1.26% (inactive)
O=C1NC(=O)N(CCc2ccc(F)cc2)C(=O)/C1=C/C=C/c1ccccc1 | 79.4% (active)
CC(=O)OC1C2(CC3N4C(=O)C5(CO)SSC4(CC31O)C(=O)N5C)OC(C)C(C)(C)C2=O (stereo not given) | 107% (active)
O=c1[nH]c2ccccc2n1C1CCN(C(c2ccnc3ccccc23)c2nnnn2Cc2ccccc2)CC1 (stereo not given) | 27.5% (inactive)
Cc1ncoc1C(=O)NCC1=C(c2cccc3ccccc23)C[C@@H]2CC[C@H]1N2Cc1ccco1 | -0.7% (inactive)
Cc1cccc(NC(=O)N2CC3CC(C2)c2cccc(=O)n2C3)c1 (stereo not given) | 3.66% (inactive)
CCN(N=Nc1nonc1OC)c1nonc1OC | -11.1% (inactive)
COC(=O)C1=C(c2ccc(F)cc2F)C[C@@H]2CC[C@H]1N2C(=O)NC1CC1 | 10.7% (inactive)
Cc1cc2ccccn2c1C(C[N+](=O)[O-])c1c(F)cccc1Cl (stereo not given) | 102% (active)
CNC(=O)O/N=C(\N)Cc1csc2ccccc12 | 16.5% (inactive)
C[C@]12CC[C@H](O)CC1=C([N+](=O)[O-])CC1C2CC[C@@]2(C)C1CC[C@@H]2O (stereo not given in full) | 1.49% (inactive)
c1cc2c(cc1[C@H]1OC[C@H]3[C@@H]1CO[C@@H]3c1ccc3c(c1)OCO3)OCO2 | -20.1% (inactive)
CC(=O)c1ccc(OC(NC(=O)Cc2ccccc2)C(Cl)(Cl)Cl)cc1 (stereo not given) | -4.23% (inactive)
COC(=O)C1=C(c2ccc(OCc3ccccc3)cc2)C[C@@H]2CC[C@H]1N2C(=O)NCc1cccc(F)c1 | 37.4% (inactive)
COc1ccccc1OC(=O)c1ccc(C)c(S(=O)(=O)N2CCOCC2)c1 | 5.54% (inactive)
Cc1ccc2c(c1)=C/C(=C\c1c(O)[nH]c(=O)[nH]c1=O)C(=O)N=2 | -3.63% (inactive)
CCOc1ccc(C2SCC(=O)Nc3c2c(C)nn3C2CCOC(C)(C)C2)cc1 (stereo not given) | 7.72% (inactive)

SMILES | inhibition
COc1ccc(C2C=C(C)Oc3c2c(=O)oc2ccccc32)cc1OC (stereo not given) | 1.69% (inactive)
COCc1cc(OC(=O)N(C)C)nc(-c2ccc(C)c(Cl)c2)n1 | 6.49% (inactive)
C/C(=N/O)c1ccc2ccc3ccccc3c2c1 | 2.22% (inactive)
COc1ccccc1C1=NCc2nnc(CSC)n2-c2ccc(Cl)cc21 | 12.6% (inactive)
O=C1NC(=O)C(CCOc2ccccc2)(CCc2ccccc2)C(=O)N1 | -21.8% (inactive)
CC(=CCOc1ccc2ccc(=O)oc2c1)C1=CC(=O)C(C)(C)O1 | 70.4% (active)
COc1ccccc1N1CCN(C(CNC(=O)Oc2ccccc2)c2cccnc2)CC1 (stereo not given) | 3.6% (inactive)
C[C@]12CC[C@H](O)C[C@H]1CC[C@@H]1C2CC[C@]2(C)[C@@H](C3=CC(=O)OC3)[C@@H](O)C[C@]12O (stereo not given in full) | 56.4% (active)
CC12CCC(O)CC1CCC1C2CCC2(C)C(C(=O)CC(O)C(F)(F)F)CCC12 (stereo not given) | -91.4% (inactive)
N#CC1=C(N)Oc2c(c(=O)oc3ccccc23)C1c1ccccc1OC(=O)c1cccs1 (stereo not given) | 51.3% (active)
C[C@H]1CN([C@@H](C)CO)C(=O)CCCn2nncc2CO[C@H]1CN(C)C(=O)Oc1cccc2ccccc12 | 9.18% (inactive)
CCN1CCN(c2nc3c(c(=O)[nH]2)CCC3)CC1 | 14.3% (inactive)
CCCCCCCCCCCCn1ccc(=N)cc1 | 74% (active)
C[C@]12CCC3C(CC[C@H]4[C@H](O)[C@H](O)CC[C@]34C)C1CC[C@@H]2O (stereo not given in full) | -13.2% (inactive)
CCOC(=O)[C@]12Cc3ccccc3[C@H]1N(C1CCCCC1)C(=O)c1cc(OC)ccc12 | 42.5% (inactive)
COC1=CC=C2[C@H]3Cc4ccc(OC)c5c4[C@@]2(CCN3C)C1O5 (stereo not given in full) | -16% (inactive)
C[C@]12CCC3C(CC[C@H]4[C@H](O)[C@H](O)CC[C@]34C)C1CCC2=O (stereo not given in full) | 96.5% (active)
Cc1cccc(-n2c(C)nc3cc(C(=O)N4CCC5(CC4)OCCO5)ccc32)c1 | -8.93% (inactive)
CN(C)c1ccc(/C=C2\CC3C4CC=C5CC(O)CCC5(C)C4CCC3(C)C2=O)cc1 (stereo not given) | -57.2% (inactive)
COC1C(O)C(C)OC(OC2CCC3(C=O)C(CCC4C3CCC3(C)C(C5=CC(=O)OC5)CCC43O)C2)C1O (stereo not given) | 80.6% (active)
CN1CCN(/N=C/c2c[nH]c3ccccc23)CC1 | 4.46% (inactive)
COc1ccc2[nH]c3c(c2c1)CCN[C@H]3C | 75.7% (active)
Nc1ccc(Cc2ccc(N)c(Cl)c2)cc1Cl | 7.24% (inactive)
CCOP(=O)(OCC)C(O)c1ccc(OC)cc1OC (stereo not given) | 3.38% (inactive)
CN1CCN(Cc2ccccc2C(F)(F)F)CC1 | 0.88% (inactive)
